From PubChem BioAssay AID652054 (National Center for Advancing Translational Sciences (NCATS), 2013)
Screen size: about 360,000 compounds; about 9,100 (2.5%) were called active. Inconclusive results (about 4%) are left out. Rule as the data show it: active = max response below about -50%; inconclusive = no clear call, values can overlap the other calls; inactive = above that. The entries come from a sample that favours actives as a whole.

What follows are molecules tested against D(3) dopamine receptor (Homo sapiens) (UniProt P35462) (assay: qHTS of D3 Dopamine Receptor Antagonist: qHTS). Conditions: D3R cells, DiscoveRx beta-arrestin luminescence, antagonist mode; active compounds read low.
Method in brief: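 Cells plated overnight at 1500 cells/well, then exposed to library compounds with dopamine controls for 90 minutes at 37 degrees C. DiscoveRx reagent added for 30–60 minutes at room temperature; luminescence read, quantitative HTS format.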
% is scaled to controls: 0 for no effect and ±100 for the full control effect.

D(3) dopamine receptor (Homo sapiens), sequence (P35462 whole entry, looked up): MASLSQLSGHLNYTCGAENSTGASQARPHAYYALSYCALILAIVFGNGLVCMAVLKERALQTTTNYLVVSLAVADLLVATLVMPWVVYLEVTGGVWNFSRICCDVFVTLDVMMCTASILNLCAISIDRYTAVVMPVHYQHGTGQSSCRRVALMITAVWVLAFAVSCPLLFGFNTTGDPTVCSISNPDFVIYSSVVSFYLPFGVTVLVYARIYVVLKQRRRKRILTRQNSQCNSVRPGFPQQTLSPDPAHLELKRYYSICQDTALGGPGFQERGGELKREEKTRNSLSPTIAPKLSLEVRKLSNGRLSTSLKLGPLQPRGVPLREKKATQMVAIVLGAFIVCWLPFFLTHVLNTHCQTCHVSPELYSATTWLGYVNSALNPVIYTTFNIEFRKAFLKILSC

Max response, negative = inhibition, active:
CC1CN(CCOc2ccccc2[N+](=O)[O-])CC(C)O1 (stereo unspecified) -93.5%
COc1cc2[nH]c(=O)n(Cc3ccc(C(=O)NC4CCN(Cc5ccccc5)CC4)cc3)c(=O)c2cc1OC -79.7%
Cc1cc(-c2n[nH]c(=S)n2/N=C/C(Br)=C/c2ccccc2)n[nH]1 -70.4%
O=C(CN1CCC(O)(c2ccccc2)CC1)Nc1ccc2c(c1)OCCO2 -57.9%
Cc1cccc(-c2cnc(C(O)c3ccc4ccccc4c3)[nH]2)c1 (stereo unspecified) -81.3%
CCOc1ccccc1NC(=O)Nc1cc(OC)ccc1OC -69.8%
CC1CCc2sc(C(=O)NCC(c3ccco3)N3CCCCC3)cc2C1 (stereo unspecified) -82.1%
Cc1cccc(CN2CCC(CNC(=O)Nc3ccc(F)c(Cl)c3)CC2)c1 -60.2%
COc1ccc(C2C(C#N)=C(N)Oc3n[nH]c(C)c32)cc1CN1CCN(c2ccc(F)cc2)CC1 (stereo unspecified) -95%
CC1(C)CCSC(/C=C/c2ccccc2)=N1 -74.9%
NC(=NC(=O)c1ccccc1)N1CCOCC1 -52.7%
c1ccc2c(c1)CSc1sccc1C2=C1CCNCC1 -65.7%
CN=C1C=C/C(=N/N=c2\ccn(O)cc2C)C=C1C -67.8%
CCn1c(O)c(N=NC2=NC(=O)CS2)c2cc(C)ccc21 -90.2%

Max response, negative = inhibition, inactive:
CCC(C(=O)Nc1c(C)cccc1C)n1c(-c2cc(C)cs2)nc2ccccc21 (stereo unspecified) -4.88%
CCc1ccccc1NC(=O)CN1CCN(C(=O)c2cc(C3CC3)nn2-c2ccccc2)CC1 13.7%
COc1ccc(NC(=O)C2CCC(CNC(=O)[C@@H]3Cc4ccccc4CN3)CC2)cc1 (stereo partly specified) -8.86%
O[C@H]1CN(Cc2cccs2)[C@@H](c2ccc(Cl)cc2)C[C@@H]1n1cc(C2CC2)nn1 8.97%
CN1CCN(S(=O)(=O)c2ccc(N3CCN(c4ccccc4O)CC3)c([N+](=O)[O-])c2)CC1 -19.5%
C[C@H](CO)N1C[C@H](C)[C@@H](CN(C)Cc2ccc3c(c2)OCO3)OCc2cnnn2CCCC1=O 9.24%
Cc1cc(S(=O)(=O)Nc2ccc(C(=O)NCC(c3ccco3)N3CCCC3)cc2)ccc1F (stereo unspecified) 1.86%
Cc1cccc(C)c1OCCN1CCOCC1 21.2%
COc1ccc(/C(N)=N/OC(=O)Cc2ccccc2)cc1 -0.193%
Cc1cc(Cl)ccc1C(=O)C1CCCN(C(=O)c2ccc3c(c2)OCO3)C1 (stereo unspecified) -7.01%
CCN(CC)CCC(c1cc(OC)c(OC)c(OC)c1)c1c(OC)cc(OC)c2c(-c3ccccc3)cc(=O)oc12 (stereo unspecified) 15.7%
CC1(C(=O)NS(=O)(=O)c2ccccc2)CCN1C(=O)C/C=C/c1ccccc1 (stereo unspecified) -9.32%
CC(=O)c1ccc(Nc2nc(C(N)c3ccccc3Cl)cs2)cc1 (stereo unspecified) 0%
O=C(N1CCCCC1)N1CCN(C(=O)N2CCCCC2)CC1 -20.6%
CCCNC(=O)C1(C)CCN(C(=O)c2ccc(F)cc2Cl)C1 (stereo unspecified) 1.43%
O=C(CCN1CCCCC1)Nc1ccc(F)c(F)c1 15.9%
O=C(Nc1ccc(OCCO)cc1)c1csc([C@H]2C[C@H](O)[C@@H](CO)O2)n1 -7.51%
Cc1cccc(C(=O)NC2CCN(CC(=O)Nc3cccc(Cl)c3)CC2)c1 -13.9%
Cn1c(=O)c2cc(NC(=O)NCCc3cccs3)ccc2n1Cc1cccc(C(F)(F)F)c1 18.7%
Cc1nn(CCOc2ccccc2)c(=O)n1-c1ccccc1F -0.664%
CCCNC(=O)C1CC(=O)N(c2ccc(OCc3ccccc3)cc2)C1 (stereo unspecified) 0%
Cc1cccc(NC(=O)c2cc(S(=O)(=O)N3CCC4(CC3)OCCO4)ccc2F)c1 -11.3%
COc1ccccc1/C=C/C=N/NC(=O)CN1CCN(Cc2ccccc2)CC1 -17.6%
Cc1c(C(=O)NCC2CC2)sc(=O)n1Cc1cccc(F)c1 11.5%
COc1ccc(CC(=O)NCC(=O)N/N=C/c2cc(Br)ccc2OC)cc1 20.7%
Cc1cc2cc3n(c2nn1)N=C(Cl)CC3 10.6%
Cc1ccccc1-c1csc(C(O)c2cccc(Cl)c2)n1 (stereo unspecified) -14.8%
CN(c1ccccc1)S(=O)(=O)c1ccc(C(=O)NCc2cccnc2)cc1 -14.9%
CCOC(=O)C(C(=O)c1ccccc1)C(c1ccccc1)c1nccc2ccccc12 (stereo unspecified) -11.4%
OC[C@H]1O[C@@H](c2nc(-c3nc(-c4ccc(F)cc4)no3)cs2)[C@H](O)[C@@H](O)[C@H]1O 0%
COc1cc(C=NC2CCCCC2)ccc1O 22%
O=C1NC[C@H](CCCCN2C[C@H](Cc3ccccc3)N(Cc3ccccc3)C(=O)C2=O)N(CCc2ccc(O)cc2)C1=O 2.36%
FC(F)(F)c1cccc(Cc2noc(CN3CCC(N4CCCCC4)CC3)n2)c1 43.6%
COc1ccccc1/C=C/C=N/n1c(-c2ccc(Cl)cc2Cl)n[nH]c1=S 13.4%
CCN(CC)c1ncnc2c1ncn2[C@H]1CN(Cc2cccs2)C[C@@H](CO)O1 -18.3%
Cc1ccc(Cn2c(C)c(C(=O)NCc3ccccc3C(F)(F)F)sc2=O)cc1 11.8%
COc1ccc(CCNC(=O)COC(=O)/C=C/c2cccs2)cc1OC -11.9%
Cc1ccc(OCCCC(=O)N2CCOCC2)c(C)c1 4.43%
COc1ccc(CN2C(=O)C(CC(=O)NC3CCCCC3)CC(C(=O)N3CCOCC3)=C2C)cc1 (stereo unspecified) -7.02%
CC(CC(=O)O)C(=O)c1ccc(Cl)c([N+](=O)[O-])c1 (stereo unspecified) 7.05%
O=C(Nc1ccc(Cl)c(C(F)(F)F)c1)C1Cc2c(-c3ccccc3Oc3ccccc3)ccnc2O1 (stereo unspecified) 0%
COc1cc2[nH]c(=O)n(CCC(=O)NC3CCN(Cc4ccccc4)CC3)c(=O)c2cc1OC -7.24%
COc1ccc(C(CNC(=O)c2ccc(S(=O)(=O)Nc3ccccc3C)cc2)N2CCOCC2)cc1 (stereo unspecified) -0.45%
Cc1nnc(NC(=O)CCCOc2ccccc2)s1 14.4%
COc1ccc(-c2cc(NC=O)c3ncc(-c4cc(OC)c(OC)c(OC)c4)n3c2)c(OC)c1 36.6%
COc1ccc(OCC(=O)Nc2ccc(N3CCC(C)CC3)cc2)cc1 -0.541%
N#Cc1ccc(-c2nc3c(Cl)cc(C(F)(F)F)cn3c2Cc2ccccc2C(F)(F)F)cc1 8.9%
CCOc1c2ccc(C(=O)NCc3ccc4c(c3)OCO4)cc2nn1C 21.7%
O=C(Nc1ccc(Cl)cc1)C1Cc2c(-c3ccc4c(c3)OCO4)ccnc2O1 (stereo unspecified) -10.5%
CCOC(=O)[C@]12CCCC=C1N(Cc1ccc(Cl)cc1Cl)C(=O)[C@H](CC(=O)N1CCCCC1)C2 -25.8%
O=C(Nc1sc2c(c1C(=O)O)CCC2)c1ccccc1F -1.53%
CCc1nc2ccc(C(=O)N(C)Cc3ccco3)cn2c1N(C)C(=O)Cc1ccccc1 3.24%
COc1cccc(CNc2nc3cc(-c4csc5ccccc45)sc3c(=O)n2C)c1 6.45%
Clc1ccccc1Nc1nc(NCc2cccs2)nc2ccsc12 31.9%
Cc1ccc(S(=O)(=O)Nc2nc(C)cc(-n3nc(C)cc3C)n2)cc1 -12.2%
CCN(CC)CCNCc1ccc(OCc2ccc(Cl)nc2)c(OC)c1 -23.1%
CCOc1ccc(CCN2C(=O)C(=O)N([C@@H](CC(C)C)CN3CCC[C@H]3CN3C(=O)C(=O)NC[C@@H]3Cc3ccccc3)C[C@@H]2CC(C)C)cc1 2.39%
COC(=O)[C@H]1C[C@H](OC(=O)NCc2ccccc2)[C@@]2(O)CN(S(=O)(=O)c3ccc(C)cc3)CC2[C@H]1C(=O)OC (stereo partly specified) -0.452%
C[C@H](CO)N1C[C@H](C)[C@@H](CN(C)S(=O)(=O)c2ccc(Oc3ccccc3)cc2)OCc2cn(nn2)CCCC1=O 2.13%
Cc1ccc(/C=N/NC(=O)C2=NNC(c3ccccc3)(c3ccccc3)C2)c(O)c1 15.1%
COCCSc1nnc(NC(=O)CCS(=O)(=O)Cc2ccccc2)s1 0.795%
O=C(COC(=O)c1cccc(Cl)c1Cl)NC1CCCCCC1 -13.8%
Cc1csc(=O)n1CCC(=O)OCC(=O)Nc1ccc(N2CCOCC2)cc1 -0.664%
COc1cc(CNCc2ccc(OC)c3ccccc23)cc(OC)c1OC 4.84%
COC(=O)c1sc(NC(=S)NC(=O)c2ccc(C)cc2)nc1C 2.14%
Cc1ccc([C@H]2N[C@]3(CCCN(CC4CCCCC4)C3=O)[C@H]3C(=O)N(Cc4ccccc4)C(=O)[C@@H]23)cc1 0.653%
CS(=O)(=O)/C(C#N)=C/c1cccn1S(=O)(=O)c1ccc([N+](=O)[O-])cc1 -13.9%
CN(C)C(=O)c1cccc(-c2cnc3c(NC=O)cc(-c4ccc(C(=O)N5CCOCC5)cc4)cn23)c1 -15.4%
COc1ccc(S(=O)(=O)NC(=O)C2(C)CCN2C(=O)COc2ccc(Cl)cc2)cc1 (stereo unspecified) -5.73%
NC(=O)C1(Nc2ccccc2Cl)CCCC1 -22%
COc1ccc(C2CC(c3cccc(OC)c3)=NN2c2ccc(S(N)(=O)=O)cc2)cc1 (stereo unspecified) 17.8%
COc1ccc(N2CCN(C(=O)c3cccs3)CC2)cc1 -4.36%
O=c1c2ccccc2ncn1CCCCOc1ccccc1F -15.9%
COc1ccc(C(CNC(=O)c2ccc(NS(=O)(=O)c3ccc(F)c(C)c3)cc2)N(C)C)cc1 (stereo unspecified) -15.4%
O=C(/C=C/NNC(=O)c1cccc(Br)c1)c1ccccc1 0%
Cc1ccc(CNC(=O)Nc2nnc([C@H]3C[C@H](O)[C@@H](CO)O3)s2)cc1 10.5%
Cc1cc(NC(=O)CSCc2nc(-c3cccc(Cl)c3)oc2C)no1 -28.8%
